From PubChem BioAssay
The list is not random: actives were taken first. Their share in the collection is about 2.8%.
PglD DTNB: C. jejuni PglD acetyltransferase inhibitors, primary screen, biochemical, DTNB colorimetric, single point | UDP-N-acetylbacillosamine N-acetyltransferase PglD (Campylobacter jejuni) | 0.098% of 360,000 active | purified PglD enzyme, DTNB colorimetric CoA detection | inhibition, % at 12.5 µM; in the data active = inhibition above about 16%, passing the limit was not always enough
PvdQ inh: P. aeruginosa PvdQ acylase inhibitors, primary screen, biochemical, fluorescence, plate reader and imaging, single point | inhibition, % at 10 µM | AID 488965, 2010 | 0.063% of 340,000 active | purified PvdQ acylase; in the data active = inhibition above about 30%, passing the limit was not always enough
dFosB activator: activators of delta FosB homodimer, primary screen, biochemical, fluorescence polarization, TAMRA-CDK5 oligo, single point. purified delta FosB; percent of positive-control signal above neutral wells. Protein FosB (Mus musculus), P13346. activation, % at 25 µM. 0.99% of 340,000 active;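 active = mean activation above about 17%, with every replicate also reaching it, limit read from the data, passing the limit was not always enough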
Target sequence (P13346 whole entry, looked up): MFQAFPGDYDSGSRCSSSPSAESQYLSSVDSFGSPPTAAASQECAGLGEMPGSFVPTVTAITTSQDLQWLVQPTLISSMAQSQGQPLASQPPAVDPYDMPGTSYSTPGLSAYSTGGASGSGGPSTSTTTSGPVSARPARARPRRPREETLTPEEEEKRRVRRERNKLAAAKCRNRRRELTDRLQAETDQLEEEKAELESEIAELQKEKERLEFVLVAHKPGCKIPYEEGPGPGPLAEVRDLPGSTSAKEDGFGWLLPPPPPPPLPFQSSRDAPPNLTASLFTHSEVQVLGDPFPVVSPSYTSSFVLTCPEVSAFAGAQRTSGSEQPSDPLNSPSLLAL
FGF22 binding-1: binders of human FGF22 protein, primary screen, FGF22 synaptogenesis inhibitor project, biophysical, thermal shift, single point; Fibroblast growth factor 22 (Homo sapiens), Q9HCT0; AID 651658, 2012; activity (Tm shift, normalised), % at 9.99 µM; 1.5% of 340,000 active; recombinant FGF22 thermal shift, SYPRO orange fluorescence; percent of sucrose octasulfate shift, DMSO zero;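 active = mean Tm shift, scaled 0 neutral to 100 positive control, at about 1.3% or above, every replicate too, limit read from the data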
Target sequence (Q9HCT0 whole entry, looked up): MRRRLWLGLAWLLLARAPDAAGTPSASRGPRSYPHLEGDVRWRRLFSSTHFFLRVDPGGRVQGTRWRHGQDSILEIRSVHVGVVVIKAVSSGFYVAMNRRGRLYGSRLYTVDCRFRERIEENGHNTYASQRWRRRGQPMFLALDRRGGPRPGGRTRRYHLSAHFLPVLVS
CDK5 p35 inh: inhibitors of human CDK5/p35 kinase, primary screen, biochemical, single concentration | Recombinant CDK5/p35, ADP-Glo luminescence, 60 min | 0.01% of 330,000 active | Cyclin-dependent kinase 5 (Homo sapiens) + Cyclin-dependent kinase 5 activator 1 (Homo … | inhibition, % at 10 µM;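 active = highest replicate inhibition of at least 50% and at least 75% of replicates reaching 50%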
SIRT5 block: SIRT5 desuccinylase inhibitors, primary screen, biochemical, fluorescence imaging, single point, set 5 | NAD-dependent protein deacylase sirtuin-5, mitochondrial (Homo sapiens), Q9NXA8 | AID 652115, 2013 | inhibition, % at 15 µM | Purified SirT5, succinyl-peptide AMC, trypsin-coupled fluorescence | 1.1% of 330,000 active; in the data active = inhibition above about 15%
FGF22 binding-2: binders of human FGF22 protein, dose response, FGF22 synaptogenesis inhibitor project, biophysical, thermal shift, cherry-pick retest; shares compounds with FGF22 binding-1; recombinant FGF22 thermal shift, SYPRO orange fluorescence; thermal shift activity, °C (ΔTm) at 38 µM; 2% of 1,000 active;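 active = fitted rise in melting shift crosses a set limit at or below the top valid dose tested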
TSA no protein: compound-only thermal shift signal without protein, dose response, artefact control for FGF22 binder project, biochemical, cherry-picked samples, RT-PCR instrument; 2% of 1,000 active; shares compounds with FGF22 binding-1; AID 743019, 2013; compound-only SYPRO orange thermal shift counter-screen, no protein; AC50, µM (top dose mostly 38 µM);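 active = rising signal whose fitted curve reaches the 0.54 level within the top valid dose, showing a melting point, actives reach about 13 µM in these data; inactive = the rest, including activity in the opposite direction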; note: value is where the raw curve crosses a fixed level and not half-maximal
Of the large screens only hits and unclear results are named; the others gave an inactive call (follow-up assays come after a bar, where shown).

COc1ccc(S(=O)(=O)N[C@H]2CC[C@H](CC(=O)N3CCc4ccccc4C3)O[C@@H]2CO)cc1	FGF22 binding-1 17 (no result: PvdQ inh, dFosB activator, CDK5 p35 inh) | FGF22 binding-2 inactive | TSA no protein inactive
CC(C)NC(=O)N(C)C[C@H]1Oc2cc(C#C[C@@H](C)O)ccc2S(=O)(=O)N([C@H](C)CO)C[C@H]1C	none (no result: PvdQ inh, dFosB activator, CDK5 p35 inh)
Cc1noc(C)c1S(=O)(=O)Nc1ccc2c(c1)C(=O)N([C@H](C)CO)C[C@H](C)[C@H](CN(C)Cc1ccc(-c3ccccc3)cc1)O2	none (no result: PvdQ inh, dFosB activator, CDK5 p35 inh)
C[C@H](CO)N1C[C@H](C)[C@@H](CN(C)C(=O)CN(C)C)Oc2cc(C3=CCCCC3)ccc2S1(=O)=O	FGF22 binding-1 1.6 (no result: PvdQ inh, dFosB activator, CDK5 p35 inh) | FGF22 binding-2 inactive | TSA no protein inactive
C[C@@H]1CN([C@H](C)CO)S(=O)(=O)c2ccc(C3=CCCC3)cc2O[C@@H]1CN(C)C(=O)C1CCCCC1	none (no result: PvdQ inh, dFosB activator, CDK5 p35 inh)
Cc1onc(-c2ccccc2)c1C(=O)Nc1ncc([N+](=O)[O-])s1	FGF22 binding-1 1.9 | TSA no protein inactive
C[C@@H]1CN([C@H](C)CO)S(=O)(=O)c2ccc(-c3cncnc3)cc2O[C@@H]1CN(C)C(=O)CN(C)C	FGF22 binding-1 15 (no result: PvdQ inh, dFosB activator, CDK5 p35 inh) | FGF22 binding-2 inactive | TSA no protein inactive
CCCN1C[C@@H](C)[C@H](OC)CN(C)C(=O)c2ccc(NC(=O)c3ccccc3F)cc2OC[C@@H]1C	none (no result: PvdQ inh, dFosB activator, CDK5 p35 inh)
CO[C@H]1CN(C)C(=O)c2cc(NS(C)(=O)=O)ccc2OC[C@H](C)N(C(=O)C2CC2)C[C@H]1C	none (no result: PvdQ inh, dFosB activator, CDK5 p35 inh)
C[C@@H]1CCCCO[C@H](CN(C)Cc2ccc(C(F)(F)F)cc2)[C@H](C)CN([C@@H](C)CO)C(=O)c2cc(NC(=O)CCC(F)(F)F)ccc2O1	none (no result: PvdQ inh, dFosB activator, CDK5 p35 inh)
COc1cccc(C(=O)NCCS(=O)(=O)N2CCc3ccccc3C2)c1	none
C[C@@H]1CN([C@@H](C)CO)S(=O)(=O)c2ccc(-c3ccncc3)cc2O[C@@H]1CN(C)C(=O)Nc1ccc(C(F)(F)F)cc1	FGF22 binding-1 1.5 (no result: PvdQ inh, dFosB activator, CDK5 p35 inh) | FGF22 binding-2 inactive | TSA no protein inactive
CN(Cc1c(C(=O)N/N=C/c2ccccc2)nnn1-c1nonc1N)c1ccccc1	none
OC[C@H]1[C@@H](c2ccc(-c3cccnc3)cc2)[C@H]2CN(Cc3ccccn3)CCCCN21	FGF22 binding-1 1.7 (no result: PvdQ inh, dFosB activator, CDK5 p35 inh) | FGF22 binding-2 inactive | TSA no protein inactive
Cc1ccc(Cn2c(O)c(N=O)c3ccccc32)cc1	none (no result: PglD DTNB)
O=C(C[C@H]1CC[C@H](NC(=O)c2ccccn2)[C@@H](CO)O1)NCc1cc(F)cc(F)c1	none (no result: PvdQ inh, dFosB activator, CDK5 p35 inh)
CC(C)N(C[C@H]1[C@H](c2ccccc2)[C@@H](CO)N1S(C)(=O)=O)C(=O)CN(C)C	FGF22 binding-1 1.2 (no result: PvdQ inh, dFosB activator, CDK5 p35 inh, SIRT5 block) | FGF22 binding-2 inactive | TSA no protein inactive
CON(C)C(=O)[C@H]1C[C@@H]2[C@H](C[C@@H](c3ccccc3)[C@H]1C)N(c1ccc(F)cc1)C(=O)N2CCCOc1ccccc1	none (no result: PglD DTNB, PvdQ inh, dFosB activator, CDK5 p35 inh, SIRT5 block)
COc1ccc(NC(=O)Nc2ccc3c(c2)C(=O)N([C@H](C)CO)C[C@@H](C)[C@H](CN(C)C(=O)NC2CCCCC2)OCCCC[C@@H](C)O3)cc1	none (no result: PvdQ inh, dFosB activator, CDK5 p35 inh)
CSc1ncccc1C(=O)Nc1ccc(S(=O)(=O)N2CCCC2)cc1	FGF22 binding-1 1.6 | FGF22 binding-2 inactive | TSA no protein inactive
COc1ccc2c3c([nH]c2c1)[C@@H](CO)N(C(=O)CN1CCOCC1)CC31CCN(C(C)=O)CC1	none (no result: PglD DTNB, PvdQ inh, dFosB activator, CDK5 p35 inh, SIRT5 block)
Cc1ccc(-c2c[n+](CC(=O)Nc3ccc(C)cc3C)c3n2CCC3)cc1	FGF22 binding-1 14 (no result: SIRT5 block) | FGF22 binding-2 inactive | TSA no protein inactive
O=C(Cc1ccccc1)NCC1CCCO1 (configuration not stated)	none (no result: FGF22 binding-1, SIRT5 block)
O=C(C[C@@H]1C=C[C@@H](NC(=O)c2cccc(F)c2)[C@@H](CO)O1)NCc1ccccc1	none (no result: PvdQ inh, dFosB activator, CDK5 p35 inh)
CC(C)NC(=O)c1c(O)c2ccccc2[nH]c1=O	none (no result: FGF22 binding-1, SIRT5 block)
CO[C@H]1CN(C)C(=O)c2ccc(NC(=O)NC(C)C)cc2OC[C@H](C)N(C(=O)C2CCC2)C[C@@H]1C	none (no result: PglD DTNB, PvdQ inh, dFosB activator, CDK5 p35 inh)
Cc1cc(C)n(-c2ccc(C(=O)Nc3ccc(S(=O)(=O)N(C)C)cc3)cc2)n1	FGF22 binding-1 1.5 (no result: PglD DTNB) | FGF22 binding-2 inactive | TSA no protein inactive
Cc1ccc(S(=O)(=O)NCC[C@@H]2CC[C@@H](NC(=O)CCN3CCCCC3)[C@H](CO)O2)cc1	none (no result: PvdQ inh, dFosB activator, CDK5 p35 inh)
O=C(c1ccccc1)N1CC2(C1)[C@H](c1ccccc1)[C@H](CO)N2Cc1cc(F)ccc1F	FGF22 binding-1 1.3 (no result: PglD DTNB, PvdQ inh, dFosB activator, CDK5 p35 inh) | FGF22 binding-2 inactive | TSA no protein inactive
COc1cccc(NC(=O)N(C)C[C@@H]2Oc3cc(-c4ccccc4F)ccc3S(=O)(=O)N([C@@H](C)CO)C[C@H]2C)c1	FGF22 binding-1 1.7 (no result: PvdQ inh, dFosB activator, CDK5 p35 inh) | FGF22 binding-2 inactive | TSA no protein inactive
O=C(N/N=C/c1cccc(O)c1)c1cc(-c2ccc3c(c2)OCO3)n[nH]1	dFosB activator 41, FGF22 binding-1 1.9 (no result: PglD DTNB) | FGF22 binding-2 inactive | TSA no protein inactive
CC(C)NC(=O)Nc1ccc2c(c1)C(=O)N([C@@H](C)CO)C[C@@H](C)[C@@H](CN(C)C(=O)Nc1ccccc1)OCCCC[C@@H](C)O2	FGF22 binding-1 28 (no result: PvdQ inh, dFosB activator, CDK5 p35 inh) | FGF22 binding-2 inactive | TSA no protein inactive
O=S(=O)(N[C@H]1CC[C@@H](CCn2cc(-c3ccccn3)nn2)O[C@H]1CO)c1cccc(Cl)c1	none (no result: PvdQ inh, dFosB activator, CDK5 p35 inh)
Cc1noc(C)c1NC(=O)Nc1ccc2c(c1)C(=O)N([C@@H](C)CO)C[C@H](C)[C@@H](CN(C)Cc1ccccc1)OCCCC[C@@H](C)O2	none (no result: PvdQ inh, dFosB activator, FGF22 binding-1, CDK5 p35 inh)
